# PubChem BioAssay AID1851 (National Center for Advancing Translational Sciences (NCATS), 2009)
# Among all 16,000 compounds or so, about 2,600 (16%) were called active. Roughly 20% stayed inconclusive and do not appear here. Only a sample is shown. A number with no mark means an inactive call. Calls come from the whole dose curve; as a rule, active = well fitted curve in the direction sought with a large enough effect; inconclusive = small, poorly fitted or top-dose-only effect, or effect the other way; inactive = no such curve, though single readings can be large or run the other way.
# Target: Cytochrome P450 2D6 (Homo sapiens) (UniProt P10635)
# Experiment: Cytochrome panel assay with activity outcomes
# Settings: recombinant CYP, pro-luciferin dealkylation, luminescence, p450-cyp2d6; series mostly up to 57.1 µM; activity, negative = inhibition: at the top concentration
# % is set by controls: 0 for no effect and ±100 for the full control effect.
# Sequence of Cytochrome P450 2D6 (Homo sapiens) (P10635 whole entry, looked up): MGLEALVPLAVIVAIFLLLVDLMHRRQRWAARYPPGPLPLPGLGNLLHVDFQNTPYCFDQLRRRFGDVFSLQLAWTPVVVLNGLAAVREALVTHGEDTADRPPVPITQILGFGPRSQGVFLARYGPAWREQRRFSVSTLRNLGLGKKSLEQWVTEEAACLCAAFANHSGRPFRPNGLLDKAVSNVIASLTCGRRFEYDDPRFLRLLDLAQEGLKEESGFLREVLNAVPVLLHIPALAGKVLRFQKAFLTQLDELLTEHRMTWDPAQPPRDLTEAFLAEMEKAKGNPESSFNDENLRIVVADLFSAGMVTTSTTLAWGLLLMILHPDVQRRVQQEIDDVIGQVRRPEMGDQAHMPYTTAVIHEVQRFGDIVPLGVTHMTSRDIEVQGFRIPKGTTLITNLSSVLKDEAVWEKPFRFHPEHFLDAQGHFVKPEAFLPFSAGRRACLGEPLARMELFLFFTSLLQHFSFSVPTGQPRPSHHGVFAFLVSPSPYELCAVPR
Structure (SMILES),"activity, negative = inhibition",AC50
COCCNc1ccnc(-c2ccccc2C)n1,-6.07%,
Cc1nc2cnc(N(C)C)nc2n(C)c1=O,-12.7%,
CC12CCC(C(=O)O)(C/C1=N\O)C2(C)C (stereo unspecified),14.5%,
Cc1ccc2nc(NC(=O)CSCC(=O)OCC(=O)c3ccc(Br)cc3)sc2c1,-12.5%,
O=C(CCc1ccccc1)NCc1cccnc1,-16.4%,
Cc1ccc(NNS(=O)(=O)c2ccc(C)cc2)cc1,,5620 nM (active)
CCCCCCCC/C=C\CCCCCCCC(=O)NCCc1ccc(O)c(O)c1,-17.6%,
Cn1cnnc1SCC(=O)OCN1C(=O)c2ccccc2C1=O,21.6%,
COCCNC(=O)c1ccc2c(c1)ncn2-c1ccc(F)c(F)c1,3.19%,
Oc1c(CN2CCCCC2)cc(Br)c2cccnc12,,7940 nM (active)
CCOC(=O)N1CCN(C(=O)c2ccc(OC)c(OC)c2)CC1,5.75%,
O=C(N/N=C/c1cccc(C(F)(F)F)c1)C1CCN(c2ncc(C(F)(F)F)cc2Cl)CC1,25.5%,
CCc1ccc(N2C(=O)c3ccc4c5c(ccc(c35)C2=O)CC4)cc1,-7.44%,
CO[C@H]1C[C@@H]2C[C@H](O)C[C@@H](CC(=O)O[C@@H](/C=C\CC(C)C)C[C@@H]3CC[C@H](C)[C@@H](C1)O3)O2,-2.62% [at 11.4 µM],
Cc1ccc(S(=O)(=O)NNc2ccccc2)cc1,,7940 nM (active)
Cc1cc2ccccn2c1C(=O)c1nc(N2CCOCC2)ncc1Cl,-6.91%,
C[C@]1(O)CC[C@H]2[C@H]3CC=C4N5CCN=C5CC[C@@]4(C)[C@H]3CC[C@@]21C,-4.3% [at 11.4 µM],
O=C(O)c1ccccc1-c1ccccc1C(=O)Nc1ccc2c(c1)Cc1cc(F)ccc1-2,-13.4% [at 11.4 µM],
CCC/C=C(\CCC)C(NS(=O)(=O)c1ccc(Cl)cc1)c1ccc(C(=O)OC)cc1 (stereo unspecified),-8.65%,
CCNC(=S)N1CC(C)OC(C)C1 (stereo unspecified),-0.0504%,
CC1=C(C(=O)NCCN2CCN(C)CC2)C2(CCC(C)CC2)OC1=O (stereo unspecified),2.54%,
COC(=O)N[C@H](c1ccccc1)[C@@]1(C)C[C@@H]1[C@@H](C)C(=O)Nc1ccc2ccccc2c1,,31.6 nM (active)
Cc1cnc(C(=O)OCC(=O)NC(C)C)cn1,-1.58%,
CCOc1ccc(NC(=O)c2oc3ccccc3c2NC(=O)CC)cc1,-24.9%,
COc1ccc2nc(NC(=O)CSc3nnc(C)s3)sc2c1,-7.57%,
Cn1c(=O)cc(SCC(=O)NCCCN2CCOCC2)c2ccc(Cl)cc21,-24%,

Structure (SMILES),"activity, negative = inhibition",AC50
O=C(COC(=O)c1cccc(S(=O)(=O)N2CCOCC2)c1)Nc1nc(-c2ccccc2Cl)cs1,-27.2%,
CCCN(CCC)CCCNC(=O)CS(=O)Cc1nc(-c2ccc(OC)c(OC)c2)oc1C (stereo unspecified),,5010 nM (active)
Clc1ccc(CC[C@H](Cn2ccnc2)Sc2c(Cl)cccc2Cl)cc1,,1260 nM (active)
COc1ccc(NC(=O)N2CC[C@@]3(CCCN(C(=O)c4cccc(F)c4)C3)C2)cc1,6.12%,
CCN(CC(=O)Nc1ccc(N2CCOCC2)cc1)Cc1nc2ccccc2c(=O)[nH]1,17.5%,
Cc1cc(OC(=O)c2cc(F)c(F)cc2Cl)nc(C)n1,0.508%,
CCNc1nc(Sc2ccc(C)cc2)cc(C(F)(F)F)n1,-17.6%,
Fc1ccc(-c2ccnc3nc(N4CCOCC4)nn23)cc1,-4.82%,
Oc1c([C@H](Nc2ccccn2)c2ccccc2)ccc2cccnc12,,316 nM (active)
Cn1sc(NC(=O)c2ccccc2)nc1=O,-0.613%,
CC1=C(C(=O)Nc2ccccc2)C(c2ccco2)NC(=S)N1 (stereo unspecified),-19.7%,
FC(F)(F)c1ccccc1-c1ccc2ncnc(N3CCOCC3)c2c1,-18.2%,
COC(=O)[C@H](C)NC(=O)C/C=C\[C@@H](C)[C@H]1C=C[C@H](O)[C@@H](CO)O1,3.59% [at 11.4 µM],
COc1ccc(CCn2c3c(c(=O)[nH]c2=O)C(NC(=O)c2cccs2)(C(F)(F)F)C(=O)N3)cc1OC (stereo unspecified),1.98%,
CCOc1ccccc1Oc1coc2cc(OC)ccc2c1=O,,501 nM (active)
CC(=NCCN1CCN(C(=S)Nc2ccccc2)CC1)C1=C(O)CC(C)(C)CC1=O,7.76%,
C/C(=C\c1ccc(C(=O)O)cc1)c1ccc2c(c1)C(C)(C)CCC2(C)C,,12.6 nM (active)
CCn1c(N2CCN(C(=O)Nc3ccc(F)cc3)CC2)nc2ccccc21,-29.3%,
CC(C)NC(=O)N1CCCC2(CCN(C(=O)c3cc(C(F)(F)F)cc(C(F)(F)F)c3)CC2)C1,-0.937%,
CC(C)=NOCc1ccc(-c2cc(-c3ccccc3)no2)cc1,1.27% [at 11.4 µM],
COc1ccc(OC)c(CNC(=O)CCNC(=O)Cn2ccc3ccccc3c2=O)c1,1.01%,
CCOc1ccc(C(=O)Nc2ccccc2N2CCCC2)cc1,,3160 nM (active)
COc1cccc(/C=N/n2c(=S)n(C)c3cc(C)c(C)cc32)c1OC,6.36%,
Cc1ccc(N2CC(C(=O)Nc3cc(C)on3)CC2=O)cc1 (stereo unspecified),-5.5%,
CCn1c2ccccc2c2nnc(NCCCO)nc21,3.89% [at 11.4 µM],
